Results as given in the supplement of paper PMC3334620.
In all, about 33,000 sequences were measured (“E-score (-0.5 to 0.5)”: median about -0.012, highest 2% from about 0.29 on). This is one part of a sample in which the highest values are shown more often than they occur.

molecular target: T1, Ybr033w (UniProt P38073); assay: PBM E-score (8-mer binding enrichment) (E-score (-0.5 to 0.5)); higher = stronger / more preferred TF binding; settings: protein concentration: 200 nM; construct: GST-full length
T1 sequence: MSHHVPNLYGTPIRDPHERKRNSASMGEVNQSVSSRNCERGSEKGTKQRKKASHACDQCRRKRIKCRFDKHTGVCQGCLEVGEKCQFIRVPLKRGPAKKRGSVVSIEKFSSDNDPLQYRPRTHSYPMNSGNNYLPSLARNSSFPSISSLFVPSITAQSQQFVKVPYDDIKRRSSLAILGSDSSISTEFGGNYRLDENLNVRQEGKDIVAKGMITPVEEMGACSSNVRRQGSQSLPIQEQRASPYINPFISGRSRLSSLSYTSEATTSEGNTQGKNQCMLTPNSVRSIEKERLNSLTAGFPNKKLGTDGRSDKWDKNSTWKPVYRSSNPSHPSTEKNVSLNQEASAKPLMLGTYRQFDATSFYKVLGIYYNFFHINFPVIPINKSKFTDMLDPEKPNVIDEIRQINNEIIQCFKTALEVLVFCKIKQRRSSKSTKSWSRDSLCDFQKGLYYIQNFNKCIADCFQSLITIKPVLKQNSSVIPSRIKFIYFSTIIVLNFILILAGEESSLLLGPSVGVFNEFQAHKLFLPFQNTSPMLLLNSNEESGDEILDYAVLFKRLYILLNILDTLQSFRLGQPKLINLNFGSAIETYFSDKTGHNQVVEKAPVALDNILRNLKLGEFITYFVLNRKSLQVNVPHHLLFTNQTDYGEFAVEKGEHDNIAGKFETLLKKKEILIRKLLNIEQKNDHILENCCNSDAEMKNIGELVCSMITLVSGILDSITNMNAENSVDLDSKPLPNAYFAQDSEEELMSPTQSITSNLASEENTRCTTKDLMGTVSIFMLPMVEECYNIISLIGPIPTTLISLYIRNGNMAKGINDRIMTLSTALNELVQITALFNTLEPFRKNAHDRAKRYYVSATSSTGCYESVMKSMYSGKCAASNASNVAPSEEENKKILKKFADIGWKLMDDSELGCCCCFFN
Description: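 Universal 'all 10-mer' protein binding microarrays (Agilent AMADID 015681) probed with GST-tagged S. cerevisiae TFs (full-length or DBD) made by in vitro transcription/translation (PURExpress), about 100-200 nM. Bound TF was detected with fluorescent anti-GST. Each ungapped 8-mer (which stands for itself and its reverse complement) is scored by the PBM enrichment score (E-score), a modified Wilcoxon-Mann-Whitney statistic from -0.5 to +0.5, computed with the Universal PBM Analysis Suite. Scale: above 0.35 generally sequence-specific binding.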

Row | Sequence | PBM E-score
1 | ACTTCATG | -0.118
2 | ATAATGAT | 0.203
3 | ATTAAATG | 0.347
4 | ACAATATG | 0.199
5 | TACGGGGA | -0.183
6 | AACTCTGG | -0.0682
7 | ATACATAC | 0.0684
8 | CATTGTTC | 0.31
9 | GACAGATA | 0.0702
10 | ACTTTGGA | 0.156
11 | GTACGCTA | -0.178
12 | GAACGGAA | 0.0333
13 | CACTCGCA | -0.00609
14 | CTCCACGA | -0.0474
15 | CGAATTAC | 0.135
16 | CAACCTTA | 0.14
17 | CGAGTGCC | -0.198
18 | ATTAACAA | 0.382
19 | ATAAAAAT | 0.193
20 | AGAAACCC | 0.0994
21 | AACCTGGT | 0.0823
22 | GGTATACA | 0.00479
23 | GATTAACA | 0.396
24 | GGGTATGA | 0.0197

Row | Sequence | PBM E-score
25 | CTTTAAAA | 0.2
26 | ATTCCGGG | 0.188
27 | AATTAATT | 0.214
28 | AGGCAGTG | -0.0313
29 | CTTAACAC | 0.112
30 | TCCATACA | 0.0807
31 | ACTACTAC | 0.153
32 | ATTAAAAC | 0.272
33 | GTTTGATA | 0.177
34 | CCTTGTTC | -0.124
35 | AGTCCTTA | -0.049
36 | AAAAAATT | 0.237
37 | TAAACTCA | 0.147
38 | CAGGAACG | -0.0646
39 | CGATGAAC | -0.00159
40 | CAAGCGTA | 0.093
41 | AGTTGGAG | -0.0321
42 | GCCCATCA | -0.178
43 | AAAGTGAA | 0.164
44 | AAGCAACA | 0.117
45 | CCTATTTC | 0.124
46 | CGAACAAA | 0.191
47 | CCGAATAA | 0.293
48 | ACCAATCC | -0.0137

Row | Sequence | PBM E-score
49 | CTCTATTA | 0.152
50 | CATAATAA | 0.131
51 | GTTAGTTA | 0.262
52 | CTCTAGGC | -0.153
53 | TCGTTGAA | 0.122
54 | TATCTCAA | 0.32
55 | CCTCGTAA | -0.0544
56 | CTTCATTA | 0.291
57 | AACATAAT | 0.295
58 | TACACTAA | 0.0217
59 | GTATAAAA | 0.289
60 | AAGATTAG | 0.219
61 | ATAAATTA | 0.375
62 | TAATAGAA | 0.198
63 | AGTTTTTA | 0.181
64 | ATATCCAT | 0.196
65 | CTGCTAAG | -0.132
66 | TCCGGAAA | 0.298
67 | ACCTTGAA | 0.102
68 | AGTTACCG | 0.0592
69 | CATTTTAA | 0.16
70 | ATTATCGC | 0.319
71 | AACAATCG | 0.0843
72 | AAAAATAG | 0.296

Row | Sequence | PBM E-score
73 | TGTGGAAA | 0.291
74 | ACAGTCGT | -0.164
75 | ACATTATC | 0.219
76 | AAATAGAC | 0.101
77 | TAATAAAA | 0.365
78 | CATTTTAC | 0.298
79 | AAAAAGTC | 0.22
80 | AATCATCA | 0.17
81 | GAAGACTC | -0.0221
82 | CCAAAATA | 0.182
83 | ATATAAAT | 0.34
84 | CCTGAATA | 0.186
85 | GTGGCTGA | -0.183
86 | TGGGATAA | 0.123
87 | ATAATAAA | 0.366
88 | ATTTAATA | 0.325
89 | AAAGTACT | 0.177
90 | GTGGATCA | 0.0654
91 | CAAGTCTC | -0.0267
92 | CAATAATC | 0.171
93 | CACTACTA | 0.094
94 | ATAATCCG | 0.383
95 | CAATGACG | -0.158
